Only some compounds are listed: those with a hit (about 8.1% of all), similar ones and a draw of the others.
SW480 rerep: A quantitative high throughput screen for small molecules that induce DNA re-replication in SW480 colon adenocarcinoma cells. Potency, µM (top dose mostly 46.1 µM), usual class: activators. SW480 DNA re-replication, Hoechst DNA content imaging, 48 h. hit rate 1.8% among 340,000. AID 624297, 2012; also: nearly all actives have a fitted effect of over 55% in size
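Hoechst fluorescence of nuclei (405 nm excitation, 500-530 nm emission) measured by plate-scanning imager after 48 hr compound exposure at 37 C; re-replication scored as increased number of nuclei with elevated intensity.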
KB-3-1 cytotox: qHTS assay for MDR1-selective chemotherapeutics: Primary screen using the parental adenocarcinoma cell KB-3-1. KB-3-1 viability, CellTiter-Glo ATP luminescence, 72 h. Potency, µM (top dose mostly 46.1 µM), actives largely listed as cytotoxic. hit rate 1.4% among 400,000. AID 1347075, 2019; also: nearly all actives have a fitted effect of over 60% in size
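KB-3-1 cells, DMEM (no phenol red) + 10% FBS; compound by pin transfer, 72 h, 37 °C. Readout: CellTiter-Glo luminescence after 10 min. Data normalized, curve-fitted.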
MCF10A rereplic: A quantitative high throughput screen for small molecules that induce DNA re-replication in MCF 10a normal breast cells; MCF 10A DNA re-replication, Hoechst nuclear intensity, 48 h; Potency, µM (top dose mostly 46.1 µM), hits mostly activators; hit rate 2.9% among 350,000; AID 624296, 2012; also: nearly all actives have a fitted effect of over 50% in size
ELG1 repair inh: qHTS screen for small molecules that inhibit ELG1-dependent DNA repair in human embryonic kidney (HEK293T) cells expressing luciferase-tagged ELG1. HEK293T ELG1-luciferase reporter, luminescence, 16 h; DNA damage induced by 5-fluorouridine. Potency, µM (series often up to 46.1 µM), usual class: inhibitors. hit rate 2.3% among 330,000; also: nearly all actives have a fitted effect of over 55% in size
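Step one: seed 2,000 cells per well. Step two: pin-transfer compound or DMSO alongside 5-fluorouridine. Step three: incubate 16 hr, 37 °C, 5% CO2. Step four: add ONE-Glo, wait 30 min, read luminescence.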
KB-V1 cytotox: qHTS assay for MDR1-selective chemotherapeutics: Primary screen using the drug-selected MDR subline cells KB-V1; KB-V1 MDR cells viability, CellTiter-Glo, 72 h; Potency, µM (titrated, usually from 46.1 µM), most hits filed as cytotoxic; hit rate 3.4% among 400,000; AID 1347076, 2019; also: nearly all actives have a fitted effect of over 60% in size
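Cytotoxicity via CellTiter-Glo luminescence after 72 h compound exposure at 37 degrees C. Cells: drug-selected KB-V1 line, DMEM phenol-red free plus 10% FBS. Compounds tested at multiple concentrations; normalized data fitted to concentration-effect curves.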
Large screens that a line does not name were inactive. Calls follow the shape of the dose curve; as a rule, active = well fitted curve in the direction sought with a large enough effect; inconclusive = small, poorly fitted or top-dose-only effect, or another doubt; inactive = no such curve, though single readings can be large; an effect the other way counts as inactive or inconclusive.

Cc1c(C)n(C)c2ccc(C(=O)NCc3cccc(F)c3)cc12	none (no result: SW480 rerep, MCF10A rereplic, ELG1 repair inh)
Cc1c([N+](=O)[O-])cc(C(=O)Nc2ccc(Cc3ccncc3)cc2)cc1[N+](=O)[O-]	ELG1 repair inh 10µM
O=C(CN1CCN(S(=O)(=O)N2CCOCC2)CC1)Nc1cc(Cl)ccc1Cl	ELG1 repair inh 20.6µM, KB-V1 cytotox inconclusive
Cc1ccc(N=Cc2cc3c(cc2O)OC(N)=C(C#N)C3c2ccccc2)cc1 (stereo unspecified)	SW480 rerep inconclusive, KB-3-1 cytotox inconclusive, MCF10A rereplic 18µM
COCc1c(C(=O)OCC(=O)N2c3ccccc3NC(=O)C2(C)C)oc2ccccc12	MCF10A rereplic inconclusive, KB-V1 cytotox 16µM
O=C(Nc1nc(-c2cc(Cl)sc2Cl)cs1)c1ccccc1	KB-3-1 cytotox inconclusive, MCF10A rereplic 21µM, ELG1 repair inh inconclusive
COc1ccccc1-c1cc(C(F)(F)F)nc(S(=O)(=O)CCCC(=O)Nc2cccnc2Cl)n1	SW480 rerep inconclusive, MCF10A rereplic inconclusive, ELG1 repair inh inconclusive
Cc1nc2c(=O)[nH]n(C)c2nc1C	none (no result: SW480 rerep, MCF10A rereplic, ELG1 repair inh)
CNCCCOc1ccc(C)cc1OC	none
Cc1ccc(-c2nc3c(c(=O)[nH]c(=O)n3Cc3ccccc3)n2Cc2ccccc2)o1	SW480 rerep inconclusive, MCF10A rereplic inconclusive, ELG1 repair inh inconclusive, KB-V1 cytotox inconclusive
O=[N+]([O-])c1cc(S(=O)(=O)C(F)(F)F)ccc1Sc1nc2ccccc2[nH]1	SW480 rerep inconclusive, KB-3-1 cytotox inconclusive, MCF10A rereplic 3.7µM, ELG1 repair inh inconclusive
Cc1cc(C)c(-c2csc(NC(=O)/C=C/c3cccs3)n2)c(C)c1	SW480 rerep inconclusive, KB-3-1 cytotox inconclusive, MCF10A rereplic inconclusive, ELG1 repair inh inconclusive, KB-V1 cytotox 5.17µM
CCOc1ccc(S(=O)(=O)Nc2cccc(C(=O)N3CCN(c4ccccc4O)CC3)c2)cc1	MCF10A rereplic inconclusive, ELG1 repair inh inconclusive, KB-V1 cytotox 21µM
COc1ccc2cc(/C=C/C(=O)N3CCN(CC(=O)N4CCCCCC4)CC3)ccc2c1	KB-V1 cytotox 15µM
CCOc1ccc2nc(Cl)c(C3CC(c4ccco4)=NN3S(C)(=O)=O)cc2c1 (stereo unspecified)	ELG1 repair inh inconclusive, KB-V1 cytotox inconclusive
CSC1=C(C#N)C(c2ccccc2)C(C(C)=O)=C(C)N1 (stereo unspecified)	none
C/C(=N\O)C(=O)NCCCNCCCN(C)C	none (no result: ELG1 repair inh)
COCCNC(=O)C1(C)CCCN(C(=O)Cc2ccc3ccccc3c2)C1 (stereo unspecified)	none (no result: SW480 rerep, MCF10A rereplic, ELG1 repair inh)
CC1=C(CC(=O)c2ccc(Cl)cc2)C(=O)c2ccccc2C1=O	SW480 rerep 4.1µM, KB-3-1 cytotox inconclusive, MCF10A rereplic 4.1µM, ELG1 repair inh inconclusive, KB-V1 cytotox 16µM
CCOC(=O)C1=C(C)C(c2ccccc2OC)NC(=S)N1 (stereo unspecified)	KB-V1 cytotox 23µM
Cc1ccc([N+](=O)[O-])cc1S(=O)(=O)NCCc1c(C)[nH]c2c(C)cccc12	none
CC(C)C(OC(=O)c1oc2ccccc2c1CSC1CCCCC1)C(=O)NC(N)=O (stereo unspecified)	none (no result: SW480 rerep, KB-3-1 cytotox, MCF10A rereplic, KB-V1 cytotox)
CC(N=Cc1cccc(O)c1O)c1ccccc1 (stereo unspecified)	SW480 rerep 8.2µM, MCF10A rereplic inconclusive
CCCCNc1c(-c2ccc(OC)c(SC(C)CC)c2)nc2cc(C)ccn12 (stereo unspecified)	SW480 rerep inconclusive, KB-3-1 cytotox inconclusive, MCF10A rereplic 21µM, ELG1 repair inh inconclusive
CCCCn1c(SCC(=O)NCc2ccco2)nc2ccc(N3CCOCC3)cc2c1=O	MCF10A rereplic inconclusive, KB-V1 cytotox 2.06µM
Cc1cccc(NC(=O)Cn2c(O)c(N=NC(N)=S)c3ccccc32)c1	ELG1 repair inh inconclusive
CCOC(=O)C1=C(C)NC2=C(C(=O)c3ccccc32)C1c1cccc2ccccc12 (stereo unspecified)	SW480 rerep inconclusive, KB-3-1 cytotox inconclusive, KB-V1 cytotox inconclusive
CCc1cc(C(=O)Nc2ccccc2N2CCOCC2)sc1C	KB-V1 cytotox 23µM
CC1CCC(C(=O)NC(C(=O)N2CCN(c3ccccn3)CC2)C(C)C)CC1 (stereo unspecified)	KB-V1 cytotox 3.3µM
CCOC(=O)c1c(C)[nH]c(C(=O)OCC(=O)NCCc2ccc(OCC)c(OCC)c2)c1C	MCF10A rereplic inconclusive, ELG1 repair inh inconclusive, KB-V1 cytotox inconclusive
c1ccc2c(c1)Nc1ccncc1S2	ELG1 repair inh 18µM
COc1cccc(/C=N/NC(=O)c2nc(-c3ccccc3)cc(-c3ccccc3)n2)c1	MCF10A rereplic inconclusive, ELG1 repair inh 7.3µM, KB-V1 cytotox inconclusive
CC(C)N(C(=O)Cn1c(SCC(=O)NCc2ccc3c(c2)OCO3)nc2ccccc21)C(C)C	MCF10A rereplic inconclusive
CCOC(=O)Nc1ccc2c(c1)N(C(=O)CCN1CCOCC1)c1ccccc1S2=O (stereo unspecified)	SW480 rerep 5.8µM, KB-3-1 cytotox inconclusive, MCF10A rereplic 10µM, KB-V1 cytotox inconclusive
COc1ncccc1-c1nnn(-c2ccc(Cl)nc2)n1	ELG1 repair inh inconclusive
COc1ccc(C)cc1NC(=O)c1cc(C2CC2)nc2c1c(C)nn2C1CCS(=O)(=O)C1 (stereo unspecified)	KB-V1 cytotox 4.6µM (no result: ELG1 repair inh)
Cc1cc(Cl)c(S(=O)(=O)N2CCCC2)cc1OCC(=O)NC1CCCCC1	ELG1 repair inh 13µM
Cc1ccc(NC(=O)c2ccc(OC(=S)N3CCOCC3)cc2)cc1	ELG1 repair inh inconclusive, KB-V1 cytotox 6.5µM
CC(=O)OCCc1c2ccccc2c(CCCN(C)C)c2ccccc12	SW480 rerep inconclusive, MCF10A rereplic 18.4µM (no result: ELG1 repair inh)
Nc1c(C(=O)c2ccccc2)sc2nsc(SCCN3CCCC3)c12	SW480 rerep inconclusive, KB-3-1 cytotox inconclusive, MCF10A rereplic 21µM, ELG1 repair inh inconclusive, KB-V1 cytotox inconclusive
Cn1c(CCN2CCN(c3ccccn3)CC2)nc2cc(NC(=O)COc3ccc(Cl)cc3)ccc21	SW480 rerep 7.3µM, ELG1 repair inh 9.2µM, KB-V1 cytotox inconclusive
COc1ccc(-c2cn(-c3ccccc3)c3[n+]2CCS3)cc1	KB-3-1 cytotox 3.26µM, ELG1 repair inh inconclusive
COc1ccc(Cl)cc1C(=O)NC(=S)Nc1ccccc1N1CCOCC1	KB-3-1 cytotox inconclusive
CCN(CC)S(=O)(=O)c1ccc(C)c(NC(=O)c2cc(C)oc2C)c1	ELG1 repair inh inconclusive
O=C1NCC(O)=C1C=NCCO	none
CCN(c1ccccc1)S(=O)(=O)c1ccc(Cl)c(NC(=O)CNCc2ccccc2OC)c1	SW480 rerep inconclusive, MCF10A rereplic 16µM, ELG1 repair inh 18µM (no result: KB-3-1 cytotox, KB-V1 cytotox)
CC1=Nc2cc(C(=O)NCCCOC(C)C)ccc2Sc2ccc(C)cc21	SW480 rerep 6.51µM, KB-3-1 cytotox 2.91µM, MCF10A rereplic 9.2µM, ELG1 repair inh inconclusive, KB-V1 cytotox 4.11µM

Screening data (PubChem)
